Test results from article PMC7819943, “Rice protein-binding microarrays: a tool to detect cis-acting elements near promoter regions in rice”.
Over roughly 68,000 sequences, “fluorescence intensity (a.u.)” has its median near 9,100; the highest 2% begin near 16,000. Many of the other results were omitted from the sample, so the highest values are more common in it than they were.

Target: OsWRKY34 (Oryza sativa, UniProt Q0JBA9 1-250)
Test: protein-binding microarray (RPBM); PBS, 2% BSA, 51.3 ng/ul salmon testes DNA, 50 uM zinc acetate, 200 nM TF, 25 C, 1 h; high values mean tight binding
Details: protein: recombinant; tags: N-terminal polyhistidine and DsRed monomer fusion (pET32a); label: CyDye5-dUTP incorporated in the synthesized complementary strand; 3' TTTTT single-stranded linker to array surface; dsDNA, one strand shown
Procedure, shortened: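 Transcription factors were each fused at the N-terminus to a polyhistidine tag plus DsRed and expressed in E. coli BL21-CodonPlus before Ni–NTA purification. Binding to a double-stranded custom Agilent array was carried out with 200 nM protein at 25 °C for 1 h in PBS, 2% BSA, salmon testes DNA and 50 µM zinc acetate. The binding signal is per-feature fluorescence intensity, in arbitrary units, on an Axon 4000B scanner.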

Sequence of OsWRKY34 (Q0JBA9 entry or part of it): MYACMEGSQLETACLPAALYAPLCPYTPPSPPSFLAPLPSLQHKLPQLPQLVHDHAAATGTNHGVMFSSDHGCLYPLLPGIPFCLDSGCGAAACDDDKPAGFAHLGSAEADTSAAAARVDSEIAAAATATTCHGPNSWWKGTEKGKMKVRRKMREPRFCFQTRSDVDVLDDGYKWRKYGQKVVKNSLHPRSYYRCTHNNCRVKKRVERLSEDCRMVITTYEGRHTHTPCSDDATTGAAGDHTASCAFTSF

Which binding signal does the source give for “TGGGAGGAGGGAGGGAGGAGGAGGGCGGAGATAGGTGGTGCGGAGTCACCTAGTGCAG” here?
Its binding signal is 11400 fluorescence intensity (a.u.).

“GCAACTGCACATGTGCTTATTTAGTTTCTGCATTGGTCAACGGAGTCACCTAGTGCAG” was tested. Which binding signal did it give?
The binding signal was 12200 fluorescence intensity (a.u.).

Which binding signal does the source give for “TAGTCCACCTTTTATTACCCAAGTTTCAATTTGGACCACCCGGAGTCACCTAGTGCAG” here?
Its binding signal is 9740 fluorescence intensity (a.u.).

Which binding signal does the source give for “GCTTGGTCCATACCTTGTTTTCCTATCATCCACTGTCAATCGGAGTCACCTAGTGCAG” here?
The binding signal was 9390 fluorescence intensity (a.u.).

“ATGGTTTTTCAGGGTTGGATTTATGTGTGGTCAGTTTAAACGGAGTCACCTAGTGCAG” was tested. Which binding signal did it give?
The binding signal was 12000 fluorescence intensity (a.u.).

For “GCAATTTGCCTCTTTGTTCCTCATAGTCCAGACACAATTCCGGAGTCACCTAGTGCAG”, which binding signal is on record?
Its binding signal is 9840 fluorescence intensity (a.u.).

For “AGAGGGAGTATTATGTTTATGCTTTTAATTTTTCACTTTGCGGAGTCACCTAGTGCAG”, which binding signal is on record?
Its binding signal is 9150 fluorescence intensity (a.u.).

“TTTTCCGTGTTTTCCGTTTCTGTTTGTTTGGCTTTTTTTTCGGAGTCACCTAGTGCAG” was tested. Which binding signal did it give?
Its binding signal is 18600 fluorescence intensity (a.u.).

“TCTACACAATTCAAAATCCGGCCCTGTTTATTTTGTACTACGGAGTCACCTAGTGCAG” was tested. Which binding signal did it give?
The binding signal was 8420 fluorescence intensity (a.u.).

Which binding signal does the source give for “TAGTCAAACGTTGAAAAAAAAAGTCAACGGCGTCACACATCGGAGTCACCTAGTGCAG” here?
The binding signal was 20900 fluorescence intensity (a.u.).

“TTTTGTGTATGTTTCGGTGGGAATTTGAGGGTTGTGTTTTCGGAGTCACCTAGTGCAG” was tested. Which binding signal did it give?
Its binding signal is 14200 fluorescence intensity (a.u.).

With “TTCGCGCGCTGCTCGCTCGCTTGGTTGGTTGGTTGATTGCCGGAGTCACCTAGTGCAG” as the sequence, how does the binding signal read?
Its binding signal is 15200 fluorescence intensity (a.u.).

“TCCGCTTCTGCTATCTCTCGTCACTCTTCAGTCTTCACCTCGGAGTCACCTAGTGCAG” was tested. Which binding signal did it give?
Its binding signal is 8050 fluorescence intensity (a.u.).

Which binding signal does the source give for “GTAGTCATTCACGTGTTCCTCTTCTCCAGTACTAGTAGCTCGGAGTCACCTAGTGCAG” here?
Its binding signal is 9710 fluorescence intensity (a.u.).

“CATTTAAATCGCCATCACTCCGCGCGCTCTCCCATCCATCCGGAGTCACCTAGTGCAG” was tested. Which binding signal did it give?
Its binding signal is 8870 fluorescence intensity (a.u.).

For “TCCCTTCAAATATTGTTTTTCTTTTAACACTCAATCTCTCCGGAGTCACCTAGTGCAG”, which binding signal is on record?
The binding signal was 8940 fluorescence intensity (a.u.).

How did the binding signal turn out when “ACACTCTCGCCGTCGCCGCCTCCTCGCCTCCGCTTACTCCCGGAGTCACCTAGTGCAG” was run?
The binding signal was 16700 fluorescence intensity (a.u.).

How did the binding signal turn out when “CTCTCTCTCTCTCTCTCTCTCTCTCTCCAACGCGCGCGCGCGGAGTCACCTAGTGCAG” was run?
The binding signal was 8700 fluorescence intensity (a.u.).

How did the binding signal turn out when “GCCGAGCCGCGTCCCTTTTTCCCATCGCCCACGCAGCGAGCGGAGTCACCTAGTGCAG” was run?
Its binding signal is 8920 fluorescence intensity (a.u.).

Which binding signal does the source give for “AATTCCCAAAATATACAGTTTTTGTTATTCAGATGTTTACCGGAGTCACCTAGTGCAG” here?
The binding signal was 8130 fluorescence intensity (a.u.).

For “CACCAGCATCCTCGCACGGTCGCGACCCCTCCCGCACCTCCGGAGTCACCTAGTGCAG”, which binding signal is on record?
The binding signal was 8200 fluorescence intensity (a.u.).

With “TAGAGTGGTTGGTTGGGTACTTGGGTTGGGTTGGGTGGTCCGGAGTCACCTAGTGCAG” as the sequence, how does the binding signal read?
The binding signal was 24300 fluorescence intensity (a.u.).

“AACCATAAAACATGTGATTCTTTTTTTTAACCAAAACTTACGGAGTCACCTAGTGCAG” was tested. Which binding signal did it give?
The binding signal was 8130 fluorescence intensity (a.u.).

With “CAGGGTTTGGATGTGGATATGGTTTCTTCAAGGGTATTTTCGGAGTCACCTAGTGCAG” as the sequence, how does the binding signal read?
Its binding signal is 16400 fluorescence intensity (a.u.).

With “CGTTGTCGCCACCACCACCGCCGCCGTCGCCACAACTCCGCGGAGTCACCTAGTGCAG” as the sequence, how does the binding signal read?
Its binding signal is 20500 fluorescence intensity (a.u.).
